Counter-ions that a name gives are not always drawn. ± gives the standard deviation of the averaged measurements.

The subject of this assay is Toxoplasma gondii RH (in HFF). In words: parasite growth relative to the screen mean (all compounds = 100%); higher = less inhibition of parasite growth. Conditions: 5 µM; 72 h; oxygen 21 %. In a few lines:
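Growth values are relative to the mean of the whole screen and averaged over duplicate screens, with all compounds together set to 100%. Parasites (RH β-Gal–GFP Toxoplasma, MOI 1:5) were added within 2 h of pinning compounds at 5 µM final onto confluent human foreskin fibroblasts and grown 72 h at 21% O2. Parasite number came from CPRG β-Gal readings against in-plate standard curves.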
Consider `COc1cc2c(cc1C(F)(F)F)N(C(=O)Nc1cc(F)cc(-c3cccnc3)c1)CC2`, for which the parasite growth amounted to 29.9 ± 3.3%.
Molecule `Cc1nc2sccn2c(=O)c1CCN1CCC(=C(c2ccc(F)cc2)c2ccc(F)cc2)CC1` [Ritanserin] had a parasite growth of 123 ± 15%.
As to `O=C1NN(C(=O)Nc2ccc(Br)cc2)[C@@H](c2ccccc2)[C@@H]1c1ccccc1`, the parasite growth came out at 124.5 ± 1.1%.
The result for `NC(N)=NC(N)=Nc1cccc(Cl)c1` [m-Chlorophenylbiguanide hydrochloride] reads 133 ± 15%.
The result for `CN(C)CCC=C1c2ccccc2COc2ccccc21` [Doxepin hydrochloride] reads 159 ± 36%; that for `CN1[C@@H](CC(=O)c2ccccc2)CCC[C@H]1C[C@H](O)c1ccccc1` [Lobeline hydrochloride], 179 ± 40%.

The values above are taken from the supplement of paper PMC4894684.
